The text below walks through data of PubChem BioAssay (Tox21).

Inconclusive results are not listed. Entries that show only a call come without a potency. Unmarked numbers belong to inactive results. Activity calls are given as the source filed them. Unless noted, calls follow the shape of the dose curve; as a rule, active = well fitted curve in the direction sought with a large enough effect in the repeat runs; inconclusive = weak or mixed curves; inactive = no such curve, though single readings can be large; an effect the other way counts as inactive or inconclusive.

The target in assay [1] is Retinoic acid receptor RXR-alpha (Homo sapiens) (UniProt P19793). As to the kind of experiment: qHTS assay to identify small molecule agonists of the RXR signaling pathway (AID 1159527; calls by dose curve; also: nearly all actives have a fitted effect of over 35% in size; also: potency is read from the fitted curve at half-maximal effect). The conditions noted are these: HEK293T RXRa-UAS-bla, beta-lactamase ratio, 16 h; series mostly up to 76.8 µM. The gist of the method:
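Compounds in DMSO were added to RXR-alpha-UAS-bla HEK 293T cells kept in 2% charcoal-stripped serum, and incubated 16 hr at 37 C with 5% CO2. Reporter signal came from a 2 hr B/G FRET substrate step.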
For orientation: In qHTS, concentration-response curves come from the screen itself.

Assay [2] can be described thus: qHTS assay to identify small molecule antagonists of the retinoid acid receptor (RAR) signaling pathway - cell viability counter screen (AID 1159551). Also: nearly all actives have a fitted effect of over 35% in size. The conditions noted are these: C3RL4 cells viability, ATP luminescence (CellTiter-Glo), 6 h; series mostly up to 92.4 µM. In outline:
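In this counter screen, the RARE-luciferase line C3RL4 was exposed for 6 h at 37 C and 5% CO2 to compounds with retinol at 1 uM final. Cellular ATP, read by luminescence, served as the viability measure.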

Assay [3] in a line: qHTS assay to identify small molecule agonists of the retinoic acid receptor (RAR) signaling pathway (AID 1159553). Also: potency is read from the fitted curve at half-maximal effect. The settings on record: C3RL4 RARE luciferase reporter, agonist, 6 h; series mostly up to 73.3 µM. In outline:
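In this cell-based screen, 1,000 C3RL4 cells per well were cultured overnight, dosed with test chemicals in DMSO for 6 hr, and assessed for RARE luciferase luminescence.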

The nature of assay [4]: qHTS assay to identify small molecule antagonists of the retinoic acid receptor (RAR) signaling pathway (AID 1159552; also: nearly all actives have a fitted effect of over 50% in size). The conditions noted are these: C3RL4 RARE luciferase reporter, retinol-stimulated, 6 h; series mostly up to 92.4 µM. The gist of the method:
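Antagonism of retinol-induced RARE reporter activity was measured in C3RL4 cells. Exposure to compounds and 1 uM final retinol lasted 6 hr at 37 C, with luminescence as endpoint.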

Assay [5] can be described thus: qHTS assay to identify small molecule agonists of the RXR signaling pathway - cell viability counter screen (AID 1159529). Also: nearly all actives have a fitted effect of over 50% in size. Also: potency is read from the fitted curve at half-maximal effect.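 As to activity change, negative = cytotoxicity: HEK 293T cells carrying an RXR-alpha UAS beta-lactamase reporter.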 The settings on record: RXR-alpha-bla HEK293T viability, CellTiter-Glo, 16 h; series mostly up to 76.8 µM. In outline: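 Counter screen: CellTiter-Glo luminescence. Cells: RXR-alpha-UAS-bla HEK 293T. Medium: 2% charcoal-stripped FBS. Treatment: 16 h, 37 C. Reagent incubation: 30 min, RT.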

The nature of assay [6]: qHTS assay to identify small molecule antagonists of the estrogen related receptor (ERR) signaling pathway - cell viability counter screen (AID 1224818). The conditions noted are these: ERR reporter cell line viability counter screen; series mostly up to 46.1 µM. The gist of the method:
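Viability of ERR cells, CellTiter-Fluor fluorescence; 17.5 h compound exposure at 37 C, DMSO vehicle; 30 min reagent incubation at 37 C/5% CO2.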

The nature of assay [7]: qHTS assay to identify small molecule antagonists of the estrogen related receptor (ERR) signaling pathway (AID 1224819;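 also: luminescence from an ERR-driven luciferase reporter measured with One-Glo reagent; nearly all actives have a fitted effect of over 50% in size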). The settings on record: ERR reporter cell line, luciferase inhibition; series mostly up to 46.1 µM. The gist of the method:
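Seed ERR cells 2,000/well; rest 6 h at 37 C/5% CO2; pin compounds in DMSO; incubate 18 h at 37 C; add One-Glo; wait 30 min at room temperature; measure luminescence.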

The nature of assay [8]: qHTS assay to identify small molecule agonists of the estrogen related receptor (ERR) signaling pathway (AID 1224820). The conditions noted are these: ERR reporter cell line, luciferase agonist mode; series mostly up to 46.1 µM. In outline:
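An ERR cell line provided by NTP was seeded at 2,000 cells per well and allowed to settle for 6 h before compounds in DMSO were added. After 18 h at 37 C, luciferase activity was measured by One-Glo luminescence.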

Assay [9] has as its system estrogen-related receptor alpha (ERRalpha) with PGC-1alpha coactivator, human. The assay can be described thus: qHTS assay to identify small molecule antagonists of the estrogen related receptor signaling pathway with the pleiotropic PPARgamma coactivator (PGC) (AID 1224821; calls by dose curve;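 also: lower luminescence signal means antagonism of PGC/ERR signalling; nearly all actives have a fitted effect of over 50% in size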). The settings on record: ERR/PGC reporter cell line, luciferase, antagonist mode; series mostly up to 46.1 µM. The gist of the method:
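A PGC/ERR cell line supplied by NTP is seeded, allowed 6 h at 37 C, and treated with test compounds in DMSO for 18 h. Signal is then measured as luciferase luminescence using One-Glo.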

The nature of assay [10]: qHTS assay to identify small molecule antagonists of the estrogen related receptor signaling pathway with the pleiotropic PPARgamma coactivator (PGC) cell viability counter screen (AID 1224822). The conditions noted are these: ERR/PGC reporter cell line viability counter screen; series mostly up to 46.1 µM. In outline: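 17.5 h compound treatment of PGC/ERR cells at 37 C; readout CellTiter-Fluor fluorescence; run alongside the PGC/ERR antagonist screen to flag cytotoxic compounds.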

Chain of Retinoic acid receptor RXR-alpha (Homo sapiens) (P19793 whole entry, looked up): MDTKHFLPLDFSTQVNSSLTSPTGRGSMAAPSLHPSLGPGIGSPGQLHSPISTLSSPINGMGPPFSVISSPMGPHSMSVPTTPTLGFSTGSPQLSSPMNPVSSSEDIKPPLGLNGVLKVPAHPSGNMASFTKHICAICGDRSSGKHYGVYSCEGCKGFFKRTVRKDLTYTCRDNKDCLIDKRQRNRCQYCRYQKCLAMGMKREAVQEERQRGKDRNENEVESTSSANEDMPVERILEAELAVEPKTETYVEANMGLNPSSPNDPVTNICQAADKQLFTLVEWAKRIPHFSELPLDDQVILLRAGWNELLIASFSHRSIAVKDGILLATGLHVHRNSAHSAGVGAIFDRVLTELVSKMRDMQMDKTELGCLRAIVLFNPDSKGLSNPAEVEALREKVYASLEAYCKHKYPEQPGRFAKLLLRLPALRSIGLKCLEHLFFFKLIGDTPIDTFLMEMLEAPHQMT

Turning to `CCC/C=C/CO`, the Potency result in assay [1] and in assay [3] was “inactive” in each case. For the same molecule, in assay [2], the call was inactive.

Consider `CC(C)=CCC[C@](C)(O)[C@@H]1CC=C(C)CC1`, for which the Potency result in assay [1], in [4] and in assay [3] was “inactive” throughout.

In the case of `CC1(O)CSC(C)(O)CS1` (configuration not stated), the Potency result in assay [5], in assay [4] and in assay [3] was “inactive” throughout. For the same molecule, in [2], the molecule was called inactive.

With `COC(=O)c1ccc(OC)cc1`, the Potency entry in [1] and in assay [3] was “inactive” throughout. Besides, the result in [2] was inactive.

Take `CC(=O)N(CC(O)CN(C(C)=O)c1c(I)c(C(=O)NCC(O)CO)c(I)c(C(=O)NCC(O)CO)c1I)c1c(I)c(C(=O)NCC(O)CO)c(I)c(C(=O)NCC(O)CO)c1I` (configuration not stated): the Potency entry in [1], in [4] and in assay [3] was “inactive” in each case. Further, in [2], the outcome was inactive.

As to `CN1C(=O)CC(c2ccccc2)C1=O` (configuration not stated), the Potency entry in [1], in assay [4] and in assay [3] was “inactive” throughout. For the same molecule, the molecule was called inactive in assay [2].

For `CCCN(CCC)C(=O)C(CCC(=O)O)NC(=O)c1ccccc1` (configuration not stated), the Potency entry in [1], in assay [4] and in [3] was “inactive” in each case. In addition, the call in assay [2], in [6], in [7], in [8], in [9] and in [10] was inactive.

As to `CCCCCCCCOC(=O)CCCCCCCCC(=O)OCCCCCCCC`, the Potency in assay [1] was 9.77 µM (active). In addition, the call in assay [2] was inactive. Moreover, in assay [3], the Potency result is “inactive”.

As to `CCCCCCCCc1ccc(S(=O)(=O)O)cc1`, the Potency in assay [5] is 24.3 µM (active). Further, the call in assay [2] was inactive. The Potency result in assay [4] and in assay [3] was “inactive” each time.

For the molecule `Cc1cc2c(s1)Nc1ccccc1N=C2N1CCN(C)CC1`, the Potency result in assay [1] and in [3] was “inactive” each time. Besides, the molecule was classed as inactive in assay [2].

On to `CCCCNC(=S)NCCCC`, for which the Potency entry in assay [5] is “inactive”. In [2], the molecule was classed as inactive.

For the molecule `Cc1c(N)cccc1N`, the Potency entry in assay [5] was “inactive”. Moreover, the molecule was called inactive in assay [2].

Turning to `CCCCc1ccc2nc(NC(=O)OC)[nH]c2c1`, the Potency result in assay [5] and in assay [4] was “inactive” each time. Moreover, in [2], the outcome was inactive. Further, in [3], the Potency was 8.41 µM (active).

On to `C[C@@H]1CN(c2c(F)c(F)c3c(=O)c(C(=O)O)cn(C4CC4)c3c2F)C[C@H](C)N1`, for which, in [1], the activation was 6.08% [at 15.8 µM]. The activity change, negative = cytotoxicity in [2] is 3.44% [at 19 µM]. The activity, negative = inhibition in [4] is 16.3% [at 19 µM]. For the same molecule, the Potency entry in [3] is “inactive”.
